Bioassay records as filed in PubChem.
A selection: hits, their analogues and other compounds. The true share with any hit is near 2.4%.
POLI inh: qHTS for Inhibitors of Polymerase Iota; 390,000 compounds, 1% hits; AID 588590, 2011; Potency, µM (top dose mostly 115 µM), inactives show at the top dose activity, negative = inhibition, most hits filed as inhibitors; Pol iota fluorescent replication assay, 10 min
Target sequence (Q9UNA4 whole entry, looked up): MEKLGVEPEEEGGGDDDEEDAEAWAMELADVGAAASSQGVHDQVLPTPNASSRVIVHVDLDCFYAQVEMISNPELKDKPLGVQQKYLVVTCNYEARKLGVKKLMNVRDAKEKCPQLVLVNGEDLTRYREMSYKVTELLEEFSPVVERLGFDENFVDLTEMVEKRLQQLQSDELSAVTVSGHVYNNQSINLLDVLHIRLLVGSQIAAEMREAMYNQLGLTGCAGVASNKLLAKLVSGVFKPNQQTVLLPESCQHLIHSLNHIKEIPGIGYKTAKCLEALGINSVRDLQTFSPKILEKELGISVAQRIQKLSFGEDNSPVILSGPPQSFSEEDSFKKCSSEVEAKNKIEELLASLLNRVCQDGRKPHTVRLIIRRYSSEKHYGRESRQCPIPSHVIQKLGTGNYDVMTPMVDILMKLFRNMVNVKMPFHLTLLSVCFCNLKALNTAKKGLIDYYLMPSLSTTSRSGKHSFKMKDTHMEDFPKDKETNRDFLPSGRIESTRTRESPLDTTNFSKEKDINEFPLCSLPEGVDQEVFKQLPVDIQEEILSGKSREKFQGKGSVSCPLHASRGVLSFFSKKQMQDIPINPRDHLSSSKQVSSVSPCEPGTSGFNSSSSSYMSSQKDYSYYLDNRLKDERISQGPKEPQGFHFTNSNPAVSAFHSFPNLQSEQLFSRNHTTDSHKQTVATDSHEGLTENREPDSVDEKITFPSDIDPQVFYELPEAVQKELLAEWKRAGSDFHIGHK
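Fluorescent replication assay read twice, at 0 min and 10 min after adding 50 nM (final) substrate. Enzyme (10 nM) and compounds were first incubated 15 min at room temperature; enzyme-free buffer wells were negative controls.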
FEN1 inhibitor: qHTS Assay for the Inhibitors of Human Flap endonuclease 1 (FEN1); 390,000 compounds, 0.35% hits; Potency, µM (doses to about 114 µM), for the others: at the highest dose activity change, negative = inhibition, hits mostly inhibitors; Recombinant FEN1 flap cleavage, fluorescence, 15 min; P39748; also: % is scaled to controls: 0 for no effect and ±100 for the full control effect; nearly all actives have a fitted effect of over 65% in size
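FEN1 at 10 nM preincubated with compounds 15 min at room temperature, then flap DNA substrate added at 50 nM final. Signal read at 0 and 15 min; concentration-response fitted with four-parameter Hill equation.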
Pol beta inh: qHTS Assay for Inhibitors of DNA Polymerase Beta; 340,000 compounds, 1.3% hits; Potency, µM (highest dose often 114 µM), without a hit: at the top dose activity change, negative = inhibition, usual class: inhibitors; P06746; Pol beta primer extension/strand displacement, fluorescence kinetic; also: % is scaled to controls: 0 for no effect and ±100 for the full control effect
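Values derive from four-parameter Hill fits of normalized kinetic data: reads at 0 and 10 min following addition of 50 nM substrate to 10 nM Pol beta preincubated 15 min with compound.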
Pol kappa inh-1: qHTS for Inhibitors of Polymerase Kappa | DNA polymerase kappa (Homo sapiens), Q9UBT6 | purified Pol kappa, fluorescent DNA synthesis assay, 10 min | Potency, µM (highest dose often 107 µM), for the others: top-dose activity, negative = inhibition, actives largely listed as inhibitors | 400,000 compounds, 0.53% hits | AID 588579, 2011; also: % is scaled to controls: 0 for no effect and ±100 for the full control effect
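Inhibition of 10 nM Pol kappa is measured by a fluorescent read-out at 0 and 10 min following addition of 50 nM substrate (final), with a 15-min room-temperature compound preincubation.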
Pol eta inh-1: qHTS for Inhibitors of Polymerase Eta; DNA polymerase eta (Homo sapiens), Q9Y253; recombinant Pol eta, fluorescent DNA replication assay; Potency, µM (series often up to 114 µM), inactives show at the highest dose activity change, negative = inhibition, most hits filed as inhibitors; 390,000 compounds, 1.2% hits; AID 588591, 2011; also: % is scaled to controls: 0 for no effect and ±100 for the full control effect
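Pol eta at 10 nM preincubated with compounds 15 min at room temperature; reaction started with fluorescent substrate (50 nM final) and read kinetically at 0 and 10 min.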
WRN inhibitor: qHTS for Inhibitors of WRN Helicase. Bifunctional 3'-5' exonuclease/ATP-dependent helicase WRN (Homo sapiens), Q14191. WRN helicase unwinding, fluorescent forked duplex, kinetic. Potency, µM (highest dose often 114 µM), for inactives: at the highest dose activity change, negative = inhibition, hits mostly inhibitors. 360,000 compounds, 0.46% hits. AID 651768, 2012; also: % is scaled to controls: 0 for no effect and ±100 for the full control effect; nearly all actives have a fitted effect of over 55% in size
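Enzyme (20 nM final) and test compound sit together 15 min at room temperature before substrate addition. Substrate is a single-forked duplex oligonucleotide (100 nM) labelled with fluorophore and quencher, with 2 mM ATP; helicase unwinding raises red fluorescence, read kinetically.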
Pol kappa inh-2: qHTS for Inhibitors of Polymerase Kappa: Confirmatory Assay for Cherry-picked Compounds. shares compounds with Pol eta inh-1. purified Pol-kappa, fluorescent strand-displacement substrate. Potency, µM, hits mostly inhibitors. 920 compounds, 76% hits. AID 720501, 2013
Pol eta inh-2: qHTS for Inhibitors of Polymerase Eta: Confirmatory Assay for Cherry-picked Compounds | 2,600 compounds, 64% hits | shares compounds with Pol eta inh-1 | Potency, µM, usual class: inhibitors | AID 720502, 2013 | Pol eta primer extension, TAMRA/BHQ fluorescence, 10 min
* = called active by the depositor; ? = inconclusive; . = not tested or not shown; ! = a repeat was not active; [ ] = dose if it differs, or a comment. Calls follow the shape of the dose curve; as a rule, active = well fitted curve in the direction sought with a large enough effect; inconclusive = small, poorly fitted or top-dose-only effect, or another doubt; inactive = no such curve, though single readings can be large; an effect the other way counts as inactive or inconclusive. Potency is read from the fitted curve at half-maximal effect.

SMILES | POLI inh | FEN1 inhibitor | Pol beta inh | Pol kappa inh-1 | Pol eta inh-1 | WRN inhibitor | Pol eta inh-2 | others
Cc1cc2oc(C(=O)Nc3sc4c(c3C(=O)NCc3ccco3)CCC4)cc(=O)c2cc1C | ? | -17% | ? | ? | 50µM* | . | ? | Pol kappa inh-2=?
O=C(Nc1ccc(S(=O)(=O)Nc2ncccn2)cc1)c1ccccc1 | -14% | 7% | 29% | -7% | -13% | 11% | .
NC(=O)N/N=C/c1ccc(-c2ccc(S(=O)(=O)Nc3ncccn3)cc2)o1 | ? | -10% | . | ? | 35µM* | -7%[11.6 µM] | 67* | Pol kappa inh-2=38*
Cc1ccc2c(C(=O)CNC3=NCCS3)c(C)[nH]c2c1 | -10% | -8% | . | -1% | . | . | .
O=c1c(C=Nc2cccc(C(F)(F)F)c2)c[nH]n1-c1cccc(Cl)n1 | -8% | -19% | ? | -2% | 89µM* | ? | ?
CC(=O)Nc1ccc(C=NNc2ccc([N+](=O)[O-])cc2S(=O)(=O)Nc2ccccc2C(=O)O)cc1 | ? | ? | . | -43% | 50µM* | -30% | . | Pol kappa inh-2=?
O=C(C1Cc2ccccc2CN1C(=O)c1ccccc1)N1CCN(c2ccccc2)CC1 (stereo unspecified) | ? | 1% | 32µM* | ? | 79µM* | -7%[11.6 µM] | 76* | Pol kappa inh-2=?
CCCS(=O)(=O)N1CCN(S(=O)(=O)c2ccccc2[N+](=O)[O-])CC1 | 24% | -1% | 3% | 5% | 0% | 5% | .
O=C(O)c1ccc(-n2ncc(Cl)c(Cl)c2=O)cc1 | . | . | . | . | 22µM* | -10%[11.6 µM] | 48* | Pol kappa inh-2=30*
COC(=O)c1c(NC(=O)CCCC(=O)O)sc2c1CCC2 | -24%[58.9 µM] | 10% | 1% | -31% | ? | ? | 30*
COC(=O)c1ccccc1Nc1ccccc1 | 2% | -13% | 11% | -5% | -14% | 3% | .
CC1(C(=O)NNC(=O)c2ccc(=O)oc2)CC1Br (stereo unspecified) | ? | -6% | ? | ? | 20µM* | ? | 34*
c1coc(-c2nc3ccccc3nc2-c2ccco2)c1 | ? | -28% | 18µM* | ? | 50µM* | ? | ?
O=C(O)c1cn[nH]c1-c1cccc([N+](=O)[O-])c1 | 25µM* | -15% | -15% | ? | 20µM* | ? | 67*
COc1ccccc1OCCn1c(SCC(=O)O)nc2ccccc21 | ? | -1% | 28µM* | 79µM* | 22µM* | -5%[11.6 µM] | ? | Pol kappa inh-2=34*
O=C(N/N=C/c1cc(Br)c(O)c(Br)c1O)c1ccc2c(c1)OCCO2 | ? | 5% | 40µM* | -39% | ? | -8%[11.6 µM] | ? | Pol kappa inh-2=34*
Cc1ccc(-c2cc(C(=O)Nc3cccnc3)c3ccccc3n2)o1 | ? | -22% | ? | -15%[60.1 µM] | 45µM* | ? | ?
NCCCCCCNc1nc2c(N)ncnc2n1[C@@H]1O[C@@H]2COP(=O)(O)O[C@H]2[C@H]1O | . | . | . | 13%[60.1 µM] | . | . | .
CC(=O)C(=Cc1ccc(C(=O)O)cc1)C(C)=O | ? | 8% | ? | ? | 40µM* | -3% | ?
Cc1cc2ccccc2c[n+]1CC(=O)c1ccc(F)cc1 | 41% | -3% | . | -3% | . | . | .
COc1ccccc1/C=C1/SC(=O)N(CCC(=O)Nc2ccc(S(=O)(=O)Nc3nccs3)cc2)C1=O | 50µM* | ? | ? | -14% | 20µM* | ? | ?
Cc1ccc(C(=O)NCc2occc2C(=O)O)o1 | ? | -2% | 20µM* | ? | 28µM* | -7%[11.6 µM] | 30* | Pol kappa inh-2=24*
CC1=NN(c2nc(-c3ccccc3)cs2)C(=O)C1 | ? | 8% | -1% | -36% | 50µM* | ? | ?
Cc1ccc(Cl)c2c1N[C@@H](c1ccc(C(=O)O)cc1)[C@H]1CC=C[C@@H]21 | 32µM* | -34% | 16µM* | 32µM* | ? | . | ? | Pol kappa inh-2=75*
COc1ccc(C)cc1NC(=O)CSc1nnc(-c2ccco2)n1N | 23% | 1% | -2% | -28% | 13% | -3% | .
SMILES | POLI inh | FEN1 inhibitor | Pol beta inh | Pol kappa inh-1 | Pol eta inh-1 | WRN inhibitor | Pol eta inh-2 | others
CC(C)(C)OC(=O)N1CCN(/[N+]([O-])=N/Oc2ccc([N+](=O)[O-])cc2[N+](=O)[O-])CC1 | 29% | ? | . | -15% | . | . | .
N/C(=N\OC(=O)c1ccc2ccccc2c1)c1ccncc1 | -25% | 0% | -1% | 12% | -5% | 6% | .
CCN(CC)/[N+]([O-])=N/OCOC(=O)c1ccccc1OC(C)=O | -13% | 5% | . | 11% | . | . | .
CCOC(=O)Cc1csc(-n2sc3ccccc3c2=O)n1 | -17% | ? | ? | -28% | 40µM* | -22%[11.6 µM] | ?
CCOCCCNc1nc2c(C)cccn2c(=O)c1/C=C1\SC(=S)N(C(C)CC)C1=O (stereo unspecified) | 16% | -16% | 17% | -9% | 79µM* | ? | . | Pol kappa inh-2=27*
Cc1ccc2c(c1)Oc1ccc([N+](=O)[O-])cc1C(=O)N2 | 26% | -1% | 34% | -8% | 4% | 9% | .
CCc1ccc(NS(=O)(=O)c2ccc3[nH]cc(C(=O)NC4CCCC4)c(=O)c3c2)cc1 | 89µM* | -11% | 50µM* | ? | ? | . | . | Pol kappa inh-2=?
C=C1C=C(C(F)F)n2ncc(C(=O)N3CCN(c4ccccn4)CC3)c2N1 | 10% | -18% | . | -1% | . | . | .
Cc1ccc(C)c(CSc2nc3c([nH]c4ccccc43)c(=O)n2C)c1 | 18% | 19% | 9% | -4%[60.1 µM] | -15% | . | .
COc1ccc(/C=C/C(=O)c2cc(Br)ccc2O)cc1OC | 1% | -2% | 0% | -4% | -4% | -5% | .
c1cc(N2CCCCC2)nc(N2CCCCC2)n1 | 41% | -7% | . | -8% | -12% | 7% | .
COc1ccc(OCCn2nnc3sc4c(c3c2=O)CCCC4)cc1 | 71µM* | -2% | 11µM* | ? | . | . | ? | Pol kappa inh-2=?
CC1=C(C(=O)OCc2ccc3nsnc3c2)N2C(=O)[C@@H](NC(=O)OCc3ccc4nsnc4c3)[C@H]2SC1 | ? | 1% | . | -39% | . | . | .
